{
  "source": "PubChem BioAssay (Tox21)",
  "note": "Inconclusive results are not listed. Values without a mark were called inactive. The call rests on the fitted dose curve; in most records, active means well fitted cell-killing curve with a large enough effect in the repeat runs; inconclusive means weak or mixed curves, or effect the other way; inactive means flat fitted curve, though single readings scatter. On the % scale 0 is the no-effect control and ±100 the full control effect.",
  "data": [
    {"assay": "qHTS RealTime-Glo MT Cell Viability Assay in HepG2 cells - 40 hour (AID 1224870); further: nearly all actives have a fitted effect of over 50% in size", "conditions": "RealTime-Glo luminescence; series mostly up to 76.8 µM; activity change, negative = cytotoxic: at the top concentration", "excerpt": "National Center for Advancing Translational Sciences [NCATS]\nNIH Chemical Genomics Center [NCGC]\nU.S. Environmental Protection Agency [EPA]\nNational Institutes of Environmental Health Sciences [NIEHS]\nNational Toxicology Program [NTP]\nU.S. Food and Drug Administration [FDA]\nMeasure of cell viability is critical in the cell-base assay. Analysis of cell viability is necessary for the characterization of cell responses to cytotoxic drugs and environmental stress. A RealTime-Glo MT Cell Viability Assay to monitor cell viability in real time of continues cell culture during 40 hours of compound treatment was used to screen Tox21 10K library compounds in HepG2 cells. The RealTime-Glo MT Cell Viability Assay is a nonlytic, homogeneous, bioluminescent method to measure cell viability in real time using a simple, plate-based method. The assay involves adding NanoLuc luciferase and a cell-permeant prosubstrate to cells in culture. Viable cells reduce the proprietary prosubstrate to generate a substrate for NanoLuc luciferase. This substrate diffuses from cells into the surrounding culture medium, where it is rapidly used by the NanoLuc Enzyme to produce a luminescent signal. The signal correlates with the number of viable cells, making the assay well suited for cytotoxicity studies.\nTox21 Assay Protocol Summary:\nThe mixture of HepG2 cell suspension and reagents were dispensed at 600cells/6 ul/well in 1536-well tissue culture treated black solid bottom plates using a Multidrop dispenser. After the assay plates were incubated at a 37 C/5% CO2 incubator for 5 hours, 23 nL of compounds dissolved in DMSO, positive and negative controls was transferred to the assay plate by a pintool work station. The plates were incubated at 37 C for 40 hours. The luminescence intensity were measured at 0h, 8h, 16h, 24h, 32h and 40h time points using ViewLux plate reader during compound treatment.", "values": [
      {"smiles": "Nc1ccc(-c2ccc(F)cc2)cc1", "activity change, negative = cytotoxic": "-2.08%"},
      {"smiles": "CC(=O)Nc1ccn(C2COC(COC(=O)c3ccccc3)O2)c(=O)n1", "note": "(stereo not given)", "activity change, negative = cytotoxic": "3.21% [at 35.3 µM]"},
      {"smiles": "CCC(CC)C(=O)O", "activity change, negative = cytotoxic": "-0.328%"},
      {"smiles": "CC(CC(C#N)(c1ccccc1)C(C)C)N(C)C", "note": "(stereo not given)", "activity change, negative = cytotoxic": "0.544% [at 35.3 µM]"},
      {"smiles": "CC(=O)S[C@H](C(=O)N[C@H]1Cc2ccccc2[C@H]2CCC[C@@H](C(=O)O)N2C1=O)C(C)C", "activity change, negative = cytotoxic": "2.82%"},
      {"smiles": "CC(C)CCCCCOC(=O)CS", "activity change, negative = cytotoxic": "-0.227%"},
      {"smiles": "CCC(C(=O)O)c1ccc(N2Cc3ccccc3C2=O)cc1", "note": "(stereo not given)", "activity change, negative = cytotoxic": "3.97% [at 35.3 µM]"},
      {"smiles": "O=C1c2ccccc2C(=O)C1c1ccc2ccccc2n1", "activity change, negative = cytotoxic": "18.6% [at 35.3 µM]"},
      {"smiles": "Cc1ccc(NC=O)c(C)c1", "activity change, negative = cytotoxic": "1.41%"},
      {"smiles": "O=C(O)c1ccccc1[N+](=O)[O-]", "activity change, negative = cytotoxic": "2.22%"},
      {"smiles": "O=C1C=CCCC1", "activity change, negative = cytotoxic": "1.53%"},
      {"smiles": "CC1(COc2ccc(CC3SC(=O)NC3=O)cc2)CCCCC1", "note": "(stereo not given)", "activity change, negative = cytotoxic": "0.0797% [at 35.3 µM]"},
      {"smiles": "CC(C)(O)C(=O)O", "activity change, negative = cytotoxic": "2.92%"},
      {"smiles": "S=c1[nH][nH]c(=S)s1", "activity change, negative = cytotoxic": "0.573%"},
      {"smiles": "CCOC(C)OCC", "activity change, negative = cytotoxic": "1.98%"},
      {"smiles": "CCCC(=O)OCc1ccccc1", "activity change, negative = cytotoxic": "0.273%"},
      {"smiles": "O=C(N[C@@H](Cc1ccccc1)[C@@H](O)C(=O)N1C[C@@H](O)[C@@H](O)C1)c1cc2cc(Cl)ccc2[nH]1", "activity change, negative = cytotoxic": "-1.63%"},
      {"smiles": "O=C(Cl)c1ccc(F)c(Cl)c1", "activity change, negative = cytotoxic": "0.514%"},
      {"smiles": "O=C1OC(=O)C2CC=CCC12", "note": "(stereo not given)", "activity change, negative = cytotoxic": "-0.534%"},
      {"smiles": "Nc1cccc2c(=O)[nH][nH]c(=O)c12", "activity change, negative = cytotoxic": "-5.99%"},
      {"smiles": "Cc1ccc(NC(=O)c2ccc(CN3CCN(C)CC3)cc2)cc1Nc1nccc(-c2cccnc2)n1", "activity change, negative = cytotoxic": "-6.35% [at 35.3 µM]"},
      {"smiles": "CCCCCCCCCCCCCCCCCCCl", "activity change, negative = cytotoxic": "2.37% [at 6.97 µM]"},
      {"smiles": "COc1ccnc2c1CCCCC2S(=O)c1nc2ccccc2[nH]1", "note": "(stereo not given)", "activity change, negative = cytotoxic": "0.827% [at 35.3 µM]"},
      {"smiles": "COc1ccc(/C=C/c2cc(OC)cc(=O)o2)cc1", "activity change, negative = cytotoxic": "4.87% [at 35.3 µM]"},
      {"smiles": "CC1(C)[C@@H]2CC[C@]3(C2)[C@@H]1C(=O)CCC3(C)C", "activity change, negative = cytotoxic": "-0.576%"},
      {"smiles": "CC(C)(C)N", "activity change, negative = cytotoxic": "3.52%"},
      {"smiles": "O=C1c2ccccc2C(=O)C1c1ccc2cc(S(=O)(=O)O)cc(S(=O)(=O)O)c2n1", "activity change, negative = cytotoxic": "-17.4%"},
      {"smiles": "Sc1nc(S)nc(S)n1", "activity change, negative = cytotoxic": "2.04% [at 35.3 µM]"},
      {"smiles": "CC(C)=CCCC(C)C=O", "note": "(stereo not given)", "activity change, negative = cytotoxic": "-2.05%"},
      {"smiles": "CCCC(=O)OCCC(C)C", "activity change, negative = cytotoxic": "-0.926%"},
      {"smiles": "O=C(c1ccco1)N1CCNCC1", "activity change, negative = cytotoxic": "1.01% [at 35.3 µM]"},
      {"smiles": "Nc1ccc(C(=O)Oc2ccccc2)c(O)c1", "activity change, negative = cytotoxic": "0.146% [at 35.3 µM]"},
      {"smiles": "C=CC(C)CCC=C(C)C", "note": "(stereo not given)", "activity change, negative = cytotoxic": "0.461%"},
      {"smiles": "CC(=O)c1ccc(Cl)c(Cl)c1Cl", "activity change, negative = cytotoxic": "-0.644%"},
      {"smiles": "CCCC1CCOC(C)S1", "note": "(stereo not given)", "activity change, negative = cytotoxic": "1.74%"},
      {"smiles": "CC(C)NC(=O)c1ccccc1N", "activity change, negative = cytotoxic": "-0.886%"},
      {"smiles": "CCCCCCCCCCCCSC#N", "activity change, negative = cytotoxic": "0.975%"},
      {"smiles": "Oc1ccc(Oc2ccccc2)cc1", "activity change, negative = cytotoxic": "-4.58%"},
      {"smiles": "CC(C)C/C=C(\\C=O)c1ccccc1", "activity change, negative = cytotoxic": "0.443%"},
      {"smiles": "O=C(O)c1cccnc1Nc1cccc(C(F)(F)F)c1", "activity change, negative = cytotoxic": "1.14% [at 35.3 µM]"}
    ]}
  ]
}
